For 9 compounds, z-score and composite z-score results are on record in PubChem BioAssay.

Assay [1] can be described thus: optical density shifts of acrAB sulA E. coli – strain DRC41, OD650, 48 h, E. coli filamentation inducer project, primary screen (AID 1152).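 Further: E. coli MC1000 strain DRC41 lacking acrAB efflux pump and sulA.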 The settings on record: higher = more signal, called active from +8 up or from −8 down.
The nature of assay [2]: probe aLefty1 binding on compound microarray – biochemical, small-molecule microarray, 635/667 nm fluorescence, primary screen (AID 1153).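 Further: score merges spot fluorescence with signal-to-noise ratio from the scanned slide images.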 The settings on record: higher = more signal.
The nature of assay [3]: plasmodial surface anion channel blockers, osmotic lysis – cell-based, P. falciparum Indochina, OD700, 1 h, primary screen (AID 1154). To be noted: P. falciparum Indochina infected RBC osmotic lysis, higher = more signal, called active from +8 up or from −8 down.
A short description of assay [4]: plasmodial surface anion channel blockers, osmotic lysis – cell-based, P. falciparum Indochina, OD700, 2 h, primary screen (AID 1155).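 Further: lysis reports solute entry through the parasite surface anion channel PSAC.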 To be noted: P. falciparum Indochina infected erythrocytes, higher = more signal, called active from +8 up or from −8 down.
Assay [5] can be described thus: changes in parasitized red cell lysis, either direction – P. falciparum Indochina, OD700, 3 h, PSAC antagonist project, primary screen (AID 1156). To be noted: P. falciparum-infected erythrocytes, osmotic lysis, higher = more signal, called active from +8 up or from −8 down.
The nature of assay [6]: plasmodial surface anion channel blockers, osmotic lysis – cell-based, P. falciparum Indochina, OD700, 18 h, primary screen (AID 1157). The settings on record: P. falciparum Indochina infected erythrocytes, osmotic lysis OD700, 18 h; higher = more signal, called active from +8 up or from −8 down.
Assay [7] in a line: S6 kinase pathway phospho-S6 level changes – cell-based, A549, cytoblot, luminescence, serum-stimulated, primary screen (AID 1158).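 Further: serum-stimulated A549 lung adenocarcinoma cells; signal is phosphorylated S6 detected by cytoblot immunostaining with HRP secondary.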 The settings on record: 5 h, higher = more signal.
For assay [8], the target named is NADPH oxidase 2 (Homo sapiens) (UniProt P04839). In words: compounds shifting NOX2 Amplex Red fluorescence – cell-based, HEK293-NOX2, PMA-stimulated, NOX inhibitor project, primary screen (AID 1159). Further: test concentration not given here. To be noted: 45 min, higher = more signal, called active from +8 up or from −8 down.
Assay [9] concerns the target NADPH oxidase 4 (Homo sapiens) (UniProt Q9NPH5). In words: compounds shifting NOX4 Amplex Red fluorescence – cell-based, HEK293-NOX4, tetracycline-induced, NOX inhibitor project, primary screen (AID 1160). The settings on record: HEK293-NOX4, Amplex Red H2O2 fluorescence, 45 min; higher = more signal, called active from +8 up or from −8 down.
Assay [10] addresses NADPH oxidase 5 (Homo sapiens) (UniProt Q96PH1). In words: compounds shifting NOX5 Amplex Red fluorescence – cell-based, HEK293-NOX5, NOX inhibitor project, primary screen (AID 1161). To be noted: HEK293-NOX5, ionomycin, 45 min, higher = more signal.
A short description of assay [11]: compound effects on lung adenocarcinoma cell viability – A549, calcein-AM fluorescence, 48 h, basal, profiling panel (AID 1162). Further: test concentration not given here. The settings on record: higher = more signal.
Assay [12] in a line: compound effects on differentiated 3T3-L1 adipocyte viability – cell-based, 3T3-L1 adipocytes, calcein-AM fluorescence, 48 h, basal, profiling panel (AID 1163). Further: test concentration not given here. To be noted: 3T3-L1 adipocytes viability, higher = more signal.
Assay [13] in a line: compound effects on hepatocellular carcinoma cell viability – HepG2, calcein-AM fluorescence, 48 h, basal, profiling panel (AID 1164). Further: test concentration not given here. The settings on record: higher = more signal.
The nature of assay [14]: compound effects on multiple myeloma cell viability – MM1S, calcein-AM fluorescence, 48 h, basal, profiling panel (AID 1165).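 Further: viability of MM1S multiple myeloma cells under basal unstimulated conditions; test concentration not given here.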 To be noted: higher = more signal.
Assay [15] can be described thus: calcein-AM signal in unstimulated myeloma cells – cell-based, calcein-AM fluorescence, 48 h, PK04 Diversity Set, profiling panel (AID 1166).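 Further: cells grown under basal conditions without added stimulus; test concentration not given here.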 To be noted: RPMI8226 myeloma viability, higher = more signal.
Assay [16] in a line: JC-1 mitochondrial signal, unstimulated HepG2 cells – cell-based, JC-1 fluorescence, 24 h, 100 nL compound, profiling panel (AID 1167). Further: test concentration not given here. To be noted: HepG2 mitochondrial potential, higher = more signal.
Assay [17] is described as follows: JC-1 mitochondrial signal, unstimulated adipocytes – cell-based, JC-1 fluorescence, 3T3-L1 adipocytes, 24 h, 100 nL compound, profiling panel (AID 1168). Further: test concentration not given here. To be noted: JC-1 mitochondrial fluorescence, higher = more signal, called active from +8 up or from −8 down.
Assay [18] is described as follows: JC-1 mitochondrial signal, unstimulated myeloma cells – cell-based, JC-1 fluorescence, RPMI8226, 24 h, 100 nL compound, profiling panel (AID 1169). Further: test concentration not given here. The settings on record: JC-1 mitochondrial potential fluorescence, higher = more signal.
A short description of assay [19]: JC-1 mitochondrial signal, unstimulated MM1S myeloma – cell-based, JC-1 fluorescence, 24 h, 100 nL compound, profiling panel (AID 1170). Further: test concentration not given here. The settings on record: MM1S mitochondrial potential, higher = more signal.
Assay [20] in a line: resazurin metabolic signal in A549 cells – cell-based, resazurin fluorescence, 24 h, PK04 Diversity Set, profiling panel (AID 1171). Further: test concentration not given here. The settings on record: A549 viability, higher = more signal, called active from +8 up or from −8 down. On the technique in general: Resazurin is reduced to fluorescent resorufin, in cell work by metabolically active cells.

Active and inactive are the calls of the source.

Sequence of NADPH oxidase 5 (Homo sapiens) (Q96PH1 whole entry, looked up): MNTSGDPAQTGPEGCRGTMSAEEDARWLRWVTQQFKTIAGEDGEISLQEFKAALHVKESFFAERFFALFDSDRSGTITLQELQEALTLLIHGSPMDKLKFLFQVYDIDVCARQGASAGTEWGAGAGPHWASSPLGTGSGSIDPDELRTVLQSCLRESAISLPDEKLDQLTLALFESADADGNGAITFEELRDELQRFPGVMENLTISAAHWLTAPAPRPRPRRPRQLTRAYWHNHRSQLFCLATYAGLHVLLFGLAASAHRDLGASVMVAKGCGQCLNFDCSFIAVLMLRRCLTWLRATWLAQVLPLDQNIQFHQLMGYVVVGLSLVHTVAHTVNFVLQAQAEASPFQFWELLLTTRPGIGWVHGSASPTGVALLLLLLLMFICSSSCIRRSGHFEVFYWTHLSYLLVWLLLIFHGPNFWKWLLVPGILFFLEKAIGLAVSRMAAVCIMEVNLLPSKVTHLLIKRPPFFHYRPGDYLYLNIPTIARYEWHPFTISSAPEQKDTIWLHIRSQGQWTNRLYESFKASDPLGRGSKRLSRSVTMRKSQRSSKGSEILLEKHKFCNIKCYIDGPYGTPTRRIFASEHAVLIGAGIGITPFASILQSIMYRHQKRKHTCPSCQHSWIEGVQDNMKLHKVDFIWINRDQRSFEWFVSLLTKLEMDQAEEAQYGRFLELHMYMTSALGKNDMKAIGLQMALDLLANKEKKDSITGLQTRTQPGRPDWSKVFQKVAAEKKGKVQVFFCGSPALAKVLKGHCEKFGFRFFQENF
Sequence of NADPH oxidase 4 (Homo sapiens) (Q9NPH5 whole entry, looked up): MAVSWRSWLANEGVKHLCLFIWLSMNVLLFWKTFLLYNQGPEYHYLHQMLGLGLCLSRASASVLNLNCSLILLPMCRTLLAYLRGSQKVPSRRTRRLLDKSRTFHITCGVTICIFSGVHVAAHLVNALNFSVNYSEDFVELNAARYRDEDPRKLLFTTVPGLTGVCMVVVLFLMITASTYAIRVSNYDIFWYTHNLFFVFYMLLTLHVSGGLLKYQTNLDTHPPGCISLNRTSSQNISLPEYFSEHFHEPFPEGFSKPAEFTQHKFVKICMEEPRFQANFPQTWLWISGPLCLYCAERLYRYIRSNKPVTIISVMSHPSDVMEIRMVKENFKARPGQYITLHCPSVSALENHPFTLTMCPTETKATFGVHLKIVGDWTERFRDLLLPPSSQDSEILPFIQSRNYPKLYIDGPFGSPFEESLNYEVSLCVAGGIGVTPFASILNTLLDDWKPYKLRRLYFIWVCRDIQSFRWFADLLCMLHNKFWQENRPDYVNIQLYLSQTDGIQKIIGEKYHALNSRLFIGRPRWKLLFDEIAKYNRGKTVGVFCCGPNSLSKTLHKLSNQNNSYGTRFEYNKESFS
Sequence of NADPH oxidase 2 (Homo sapiens) (P04839 whole entry, looked up): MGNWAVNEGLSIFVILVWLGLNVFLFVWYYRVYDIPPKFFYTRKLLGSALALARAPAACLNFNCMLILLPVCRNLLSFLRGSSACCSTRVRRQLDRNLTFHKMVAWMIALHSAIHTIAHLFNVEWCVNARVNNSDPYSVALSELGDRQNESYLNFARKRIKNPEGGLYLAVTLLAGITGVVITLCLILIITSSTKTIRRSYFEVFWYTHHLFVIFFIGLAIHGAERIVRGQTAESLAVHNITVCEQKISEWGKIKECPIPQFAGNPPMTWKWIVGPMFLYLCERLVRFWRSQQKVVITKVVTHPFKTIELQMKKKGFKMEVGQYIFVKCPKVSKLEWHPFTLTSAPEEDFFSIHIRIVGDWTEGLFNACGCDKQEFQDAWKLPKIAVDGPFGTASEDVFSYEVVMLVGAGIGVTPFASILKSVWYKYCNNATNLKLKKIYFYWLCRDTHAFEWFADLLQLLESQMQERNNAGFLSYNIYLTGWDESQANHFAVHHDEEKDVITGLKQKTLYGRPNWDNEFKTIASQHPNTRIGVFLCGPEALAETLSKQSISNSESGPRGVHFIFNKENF

With `CO[C@H]1COC(=O)[C@@H](C)COC(=O)[C@H](Cc2ccccc2)NC(=O)CC=C[C@H]1C`, the z-score in assay [1] was -0.507 (inactive); in assay [3], -0.318 (inactive); in [4], -1.31 (inactive); in [5], -0.116 (inactive); in assay [6] it was -2.15 (inactive); in assay [7] it was 0.627. Also, the z-score is 0.714 (inactive) in assay [8]; 0.791 (inactive) in [9]; 0.299 in assay [10]; -0.0475 in assay [11]; 0.838 in [12]; 0.53 in [13]. Moreover, the z-score in assay [14] was -0.0069; in assay [15], -0.602; in assay [16], 0.756; in [17] it was 0.906 (inactive); in assay [18], 0.25; in [19], 0.877. The z-score in [20] was 0.733 (inactive). For the same compound, the composite z-score in assay [2] is -0.363.

For `C=CCC(OC(C)=O)[C@@H]1[C@@H](N(Cc2cccc3ccccc23)C(=O)c2ccc(C)cc2)c2cc(OCCCO)ccc2N1C(=O)c1ccc(-c2ccccc2)cc1` (stereo not given in full), the z-score is 2.5 (inactive) in assay [1]; 0.441 (inactive) in [3]; -1.33 (inactive) in [4]; -1.24 (inactive) in [5]; -1.5 (inactive) in [6]; 2.07 in assay [7]. Moreover, the z-score was -0.0559 (inactive) in [8]; 1.01 (inactive) in assay [9]; 2.96 in [10]; 1.1 in assay [11]; 0.719 in [12]; 1.47 in assay [13]. The z-score is 1.07 in assay [14]; 0.783 in [15]; 3.02 in [16]; -0.0453 (inactive) in [17]; 0.456 in assay [18]; -0.848 in assay [19]. For the same compound, the z-score in assay [20] was 0.417 (inactive). In addition, in assay [2], the composite z-score came out at 0.0384.

`CN1C(=O)C2C=CC(C(O)C3CC=CCC3)N(Nc3ccccc3)C2C1=O` (stereo not given): the z-score in assay [1] was -1.08 (inactive); in [3], 0.756 (inactive); in assay [4] it was 0.0735 (inactive); in assay [5], -0.139 (inactive); in assay [6], 0.459 (inactive); in assay [7], -0.879. In addition, the z-score in [8] is -1.81 (inactive); in [9], -3.23 (inactive); in [10], -3.05; in assay [11], -0.653; in assay [12], -1.14; in [13] it was -0.661. Also, the z-score was 0.228 in [14]; -1.56 in assay [15]; -0.965 in assay [16]; -0.117 (inactive) in assay [17]; 0.116 in assay [18]; -0.608 in assay [19]. Also, the z-score in assay [20] was -0.293 (inactive). Also, in assay [2], the composite z-score came out at 0.346.

For the compound `CCC(=O)[C@]12O[C@@]3([C@@H]4C(=O)OCC[C@@H]41)N(CC)C(C)=C(C(=O)OC)[C@@H](c1ccccc1)N3C2=O`, the z-score is 0.362 (inactive) in [1]; 0.91 (inactive) in [3]; -0.071 (inactive) in assay [4]; -1.35 (inactive) in assay [5]; -1.08 (inactive) in assay [6]; 0.815 in assay [7]. The z-score in assay [8] was 1.5 (inactive); in assay [9], -1.36 (inactive); in assay [10], 0.922; in assay [11], 0.569; in assay [12] it was 1.77; in assay [13], 0.0496. Besides, the z-score was -0.868 in assay [14]; -1.8 in [15]; 0.684 in assay [16]; 0.112 (inactive) in assay [17]; -0.537 in [18]; 0.541 in assay [19]. For the same compound, in assay [20], the z-score is -0.257 (inactive). For the same compound, the composite z-score in assay [2] was -0.29.

With `O=C1OCC=C[C@H]2OC34C=CCN(Cc5ccccc5)C(=O)[C@H]3N(CCCCCO)C(=O)[C@@H]4[C@@H]12` (stereo not given in full), the z-score in assay [1] was 2.14 (inactive); in assay [3] it was 1.52 (inactive); in [4], -0.426 (inactive); in [5] it was -0.912 (inactive); in assay [6], -1.34 (inactive); in assay [7], 1.19. In addition, the z-score in [8] was 2.15 (inactive); in [9], 0.352 (inactive); in assay [10], 1.51; in assay [11], 0.16; in [12], 2.65; in assay [13] it was -0.566. The z-score was -0.231 in [14]; -0.166 in [15]; 0.00385 in assay [16]; 1.45 (inactive) in assay [17]; 1.27 in assay [18]; 1.72 in [19]. Further, the z-score in assay [20] was -0.208 (inactive). The composite z-score in assay [2] was -0.44.

For `CC(C)[C@H]1NC(=O)[C@@]23C(=O)N[C@@H](Cc4ccccc4)C2[C@H](C)[C@@]2(C)O[C@H]2C3/C=C/C/C=C\CNC(=O)[C@H](C)NC1=O` (stereo not given in full), the z-score in assay [1] is -0.629 (inactive); in assay [3], 3.36 (inactive); in assay [4], 0.538 (inactive); in assay [5], 0.386 (inactive); in [6], 0.01 (inactive); in assay [7] it was -0.221. The z-score in assay [8] is 0.813 (inactive); in [9], -0.833 (inactive); in assay [10], 0.137; in assay [11], 0.011; in assay [12], 0.657; in assay [13], -0.614. Besides, the z-score is 0.434 in assay [14]; -0.938 in assay [15]; -0.458 in [16]; -0.0933 (inactive) in assay [17]; 0.279 in [18]; 0.498 in assay [19]. Further, the z-score in [20] was 0.0653 (inactive). The composite z-score in assay [2] is -0.381.

As for `O=C1c2ccccc2[C@@]2(Cc3ccccc3N(CC(F)(F)F)C2=O)[C@H](c2ccc(CO)cc2)N1C1CCCCC1`, the z-score in assay [1] was 0.969 (inactive); in assay [3], 0.856 (inactive); in assay [4] it was 0.81 (inactive); in [5] it was 0.0811 (inactive); in [6], 0.427 (inactive); in assay [7], 0.0443. Further, the z-score in assay [8] was 0.161 (inactive); in assay [9] it was -0.501 (inactive); in [10], 0.239; in assay [11] it was -0.449; in assay [12], 0.747; in assay [13], -0.0145. For the same compound, the z-score was 0.129 in assay [14]; -1.27 in assay [15]; -0.0304 in assay [16]; 0.701 (inactive) in assay [17]; 1.06 in assay [18]; 0.933 in [19]. For the same compound, the z-score in [20] is 0.304 (inactive). The compound further gave a composite z-score in assay [2] of 0.062.

For `C#C[C@H](O[Si](C#Cc1ccccc1)(C(C)C)C(C)C)c1ccccc1`, the z-score in assay [1] was -0.0719 (inactive); in assay [3] it was 0.876 (inactive); in assay [4], 0.924 (inactive); in assay [5], -1.54 (inactive); in assay [6], 0.234 (inactive); in [7], -0.801. For the same compound, the z-score in [8] was 0.146 (inactive); in assay [9], -0.779 (inactive); in assay [10] it was -2.37; in assay [11] it was -1.62; in [12], -0.653; in assay [13], -1.47. Further, the z-score in assay [14] was -2.94; in [15], -1.91; in assay [16] it was -2.74; in [17], -0.448 (inactive); in assay [18] it was -0.154; in [19], -1.48. Besides, in [20], the z-score is -0.912 (inactive). In [2], the composite z-score stood at 0.22.

With `COC(=O)C[C@H]1O[C@]2(C(=O)N(Cc3ccccc3)c3ccc(I)cc32)[C@@H](C)[C@@H]1[Si](C)(C)c1ccc(OC)cc1`, the z-score is -0.562 (inactive) in assay [1]; 1.09 (inactive) in assay [3]; 0.544 (inactive) in assay [4]; 0.558 (inactive) in [5]; 0.574 (inactive) in assay [6]; 1.01 in assay [7]. Further, the z-score in assay [8] is 1.89 (inactive); in [9], -2.05 (inactive); in [10], 0.00992; in assay [11], -0.344; in assay [12] it was 1.02; in assay [13], 0.638. For the same compound, the z-score in assay [14] was -0.077; in assay [15] it was -1.22; in [16] it was 2.66; in assay [17], -1.07 (inactive); in assay [18], -0.226; in [19], 0.211. The z-score in assay [20] is -0.923 (inactive). Further, the composite z-score in assay [2] is -0.235.
